# Laboratory results published in PubChem BioAssay.
# Calls of active or inactive are those of the source.
# Legend:
# [1] = system: Plasmodium falciparum Sir2 (PF13_0152, Sir2A); test: pfSir2 binders on small-molecule microarrays, primary screen, biochemical, small-molecule microarray, 635 nm fluorescence (AID 1098); conditions: small-molecule microarray binding, fluorescence 635 nm; higher = more signal;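 note: score merges spot fluorescence intensity with its signal-to-noise ratio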
# [2] = small-molecule microarray binders of probe aDKK1, primary screen, biochemical, biotinylated probe, 635/667 nm fluorescence (AID 1099); conditions: higher = more signal;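 note: score merges 667nm spot fluorescence with signal to noise across triplicate slides; reference of the scale not given here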
# [3] = small-molecule microarray binders of probe aCHRDL2, primary screen, biochemical, biotinylated probe, 635/667 nm fluorescence (AID 1100); conditions: higher = more signal
# [4] = splicing luciferase reporter signal modulators, primary screen, spliceosome inhibition project, cell-based, HEK293, splice +/- reporter (AID 1101); conditions: luminescence, 24 h, higher = more signal, called active from +8 up or from −8 down;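 note: HEK293 cells carrying a splicing-competent luciferase reporter gene; test concentration not given here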
# [5] = biological target: Fibroblast growth factor 10 (Homo sapiens) (UniProt O15520); test: FGF10 binders on small-molecule microarrays, primary screen, biochemical, small-molecule microarray, 635 nm fluorescence (AID 1102); conditions: FGF10 binding, fluorescence 635 nm, higher = more signal
# Fibroblast growth factor 10 (Homo sapiens), sequence (O15520 whole entry, looked up): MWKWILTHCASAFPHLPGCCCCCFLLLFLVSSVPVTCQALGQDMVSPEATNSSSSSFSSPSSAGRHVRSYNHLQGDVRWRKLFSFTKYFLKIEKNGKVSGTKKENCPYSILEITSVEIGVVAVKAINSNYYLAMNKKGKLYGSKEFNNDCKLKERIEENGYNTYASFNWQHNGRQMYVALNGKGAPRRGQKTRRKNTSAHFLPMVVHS
# [6] = system: glycogen synthase kinase-3 (GSK3A per assay name; protocol says GSK3B); test: GSK3 binders on small-molecule microarrays, primary screen, biochemical, small-molecule microarray, 635 nm fluorescence, GSK3A (AID 1103); conditions: small-molecule microarray binding, fluorescence 635 nm; higher = more signal; note: the record names both GSK3A and GSK3B
# [7] = biological target: Epidermal growth factor receptor (Homo sapiens) (UniProt P00533); test: EGFR binders on small-molecule microarrays, primary screen, biochemical, small-molecule microarray, 635 nm fluorescence (AID 1104); conditions: EGFR binding, higher = more signal;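 note: score merges 667 nm emission intensity with spot signal to noise over triplicate slides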
# Epidermal growth factor receptor (Homo sapiens), sequence (P00533 whole entry, looked up): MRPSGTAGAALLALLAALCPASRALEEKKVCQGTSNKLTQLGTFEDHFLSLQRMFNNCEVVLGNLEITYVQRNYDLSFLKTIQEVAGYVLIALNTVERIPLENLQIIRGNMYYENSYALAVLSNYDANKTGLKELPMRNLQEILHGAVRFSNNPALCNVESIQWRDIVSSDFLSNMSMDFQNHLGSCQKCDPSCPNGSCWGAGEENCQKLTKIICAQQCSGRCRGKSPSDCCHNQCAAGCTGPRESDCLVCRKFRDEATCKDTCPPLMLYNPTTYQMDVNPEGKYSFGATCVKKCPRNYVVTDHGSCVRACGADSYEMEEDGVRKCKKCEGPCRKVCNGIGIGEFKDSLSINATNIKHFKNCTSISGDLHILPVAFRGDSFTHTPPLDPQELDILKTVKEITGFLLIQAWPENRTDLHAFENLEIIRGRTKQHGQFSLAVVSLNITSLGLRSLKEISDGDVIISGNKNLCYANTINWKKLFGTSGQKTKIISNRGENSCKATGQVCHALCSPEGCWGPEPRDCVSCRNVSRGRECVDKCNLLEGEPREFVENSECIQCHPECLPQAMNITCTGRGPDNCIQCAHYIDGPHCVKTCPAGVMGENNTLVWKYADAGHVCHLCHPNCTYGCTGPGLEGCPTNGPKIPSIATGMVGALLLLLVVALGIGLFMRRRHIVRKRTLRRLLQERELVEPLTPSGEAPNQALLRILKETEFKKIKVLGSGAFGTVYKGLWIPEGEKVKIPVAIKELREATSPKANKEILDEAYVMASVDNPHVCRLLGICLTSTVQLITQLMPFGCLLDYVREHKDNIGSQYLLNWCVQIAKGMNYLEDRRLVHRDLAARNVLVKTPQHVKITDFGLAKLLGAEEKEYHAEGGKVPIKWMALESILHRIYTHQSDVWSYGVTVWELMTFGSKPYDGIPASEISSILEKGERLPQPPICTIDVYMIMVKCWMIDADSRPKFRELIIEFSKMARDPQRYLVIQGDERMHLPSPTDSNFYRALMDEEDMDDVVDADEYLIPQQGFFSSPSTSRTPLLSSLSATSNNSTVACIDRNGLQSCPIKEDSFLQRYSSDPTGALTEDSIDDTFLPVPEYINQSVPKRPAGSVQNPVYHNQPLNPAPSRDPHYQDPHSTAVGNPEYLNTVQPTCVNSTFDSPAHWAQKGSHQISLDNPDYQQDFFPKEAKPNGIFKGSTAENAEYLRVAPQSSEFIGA
# [8] = biological target: Follistatin-related protein 3 (Homo sapiens) (UniProt O95633); test: FSTL3 binders on small-molecule microarrays, primary screen, biochemical, small-molecule microarray, 635 nm fluorescence (AID 1105); conditions: FSTL3 binding, higher = more signal;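 note: score merges emission near 667 nm and signal to noise per printed spot across three slides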
# Follistatin-related protein 3 (Homo sapiens), sequence (O95633 whole entry, looked up): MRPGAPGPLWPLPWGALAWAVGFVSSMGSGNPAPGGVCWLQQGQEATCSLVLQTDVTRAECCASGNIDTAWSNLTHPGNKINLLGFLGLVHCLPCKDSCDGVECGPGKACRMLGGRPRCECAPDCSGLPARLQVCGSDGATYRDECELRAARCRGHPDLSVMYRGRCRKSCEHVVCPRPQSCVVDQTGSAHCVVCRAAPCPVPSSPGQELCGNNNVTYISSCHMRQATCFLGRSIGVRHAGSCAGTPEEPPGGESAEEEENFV
# [9] = biological target: Dickkopf-related protein 1 (Homo sapiens) (UniProt O94907); test: DKK1 binders on small-molecule microarrays, primary screen, biochemical, small-molecule microarray, 635 nm fluorescence scan (AID 1106); conditions: DKK1 binding, higher = more signal;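 note: score merges emission near 667 nm with signal to noise over three replicate slides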
# Dickkopf-related protein 1 (Homo sapiens), sequence (O94907 whole entry, looked up): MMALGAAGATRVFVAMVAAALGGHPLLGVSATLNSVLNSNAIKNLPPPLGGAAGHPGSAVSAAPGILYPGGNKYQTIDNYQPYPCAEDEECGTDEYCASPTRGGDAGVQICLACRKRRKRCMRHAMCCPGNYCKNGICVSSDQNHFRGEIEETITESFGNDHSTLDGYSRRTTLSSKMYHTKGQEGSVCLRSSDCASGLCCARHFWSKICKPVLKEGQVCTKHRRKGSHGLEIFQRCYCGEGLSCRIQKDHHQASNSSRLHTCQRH
# [10] = system: Inhibin beta A chain (activin A); test: INHBA (activin A) binders on microarrays, primary screen, biochemical, small-molecule microarray, 635 nm fluorescence scan (AID 1107); conditions: small-molecule microarray binding, higher = more signal;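 note: mouse activin A protein probed at 4.33 µg/mL on printed slides; score merges bound-protein fluorescence near 667 nm with spot signal-to-noise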
Compound,composite z-score [1],composite z-score [2],composite z-score [3],z-score [4],composite z-score [5],composite z-score [6],composite z-score [7],composite z-score [8],composite z-score [9],composite z-score [10]
CCOC(=O)C[C@H]1[C@H](OC(=O)c2ccccc2-c2ccccc2)[C@@H](NC(=O)c2ccc3ccccc3c2)c2cc(OCCCO)ccc2N1C(=O)c1ccc2ccccc2n1,-0.0144,-0.228,-0.154,0.411 (inactive),0.533,0.119,0.289,0.521,-0.0224,0.282
COCCOC(=O)N1C(=O)[C@@]2(c3cc(C#Cc4ccc(OC)cc4)ccc31)[C@H](C(=O)N1CCN(c3ncccn3)CC1)[C@H]1C(=O)O[C@H](c3ccccc3)[C@H](c3ccccc3)N1[C@@H]2c1ccc(O)cc1,-0.12,-0.138,0.0953,-0.772 (inactive),-0.0132,-0.0617,-0.026,0.246,0.37,-0.0611
CCOC(=O)C[C@H]1[C@H](OC(=O)c2ccc(C(=O)c3ccccc3)cc2)[C@@H](NC(=O)C2CCCCC2)c2cc(OCCCO)ccc2N1C(=O)c1ccccc1,0.348,-0.0675,-0.0333,0.062 (inactive),0.398,0.628,0.122,0.165,0.126,0.559
N#Cc1ccc(NN2C(C(O)c3cccs3)C=CC3C(=O)N(c4ccccc4)C(=O)C32)cc1 (stereo not given),0.15,-0.0705,-0.25,-0.626 (inactive),1.18,0.349,0.55,0.642,-0.271,0.207
O=C1C[C@]2(c3ccc([N+](=O)[O-])cc3)C(=O)N(CC(F)(F)F)c3cc(CO)ccc3[C@H]2N1CC12CC3CC(CC(C3)C1)C2,1.75,-0.157,0.115,0.452 (inactive),0.0399,0.284,-0.736,0.23,0.301,0.36
COCCOC(=O)N1C(=O)[C@@]2(c3cc(C#CCC(C(=O)OC)C(=O)OC)ccc31)[C@H](c1ccccc1OCCO)N1[C@H](c3ccccc3)[C@H](c3ccccc3)OC(=O)[C@H]1[C@@H]2C(=O)N1CCc2cc(OC)c(OC)cc2C1,1.24,0.176,-0.131,-0.988 (inactive),1.16,1.33,0.99,1.3,1.42,0.645
O=C/C=C/c1ccc2c(c1)OCO2,0.229,-0.295,-0.475,-0.675 (inactive),0.562,0.469,0.614,0.506,0.486,1.25
O=c1cccc(C=Cc2ccccc2)o1,-1.32,0.121,0.756,-0.121 (inactive),-0.629,0.0144,-1.16,-0.657,-1.36,0.758
O=C1C=CC(=O)[C@@H]2CC(COc3ccccc3)=C3[C@@H](CCc4ccccc4)OB(O)C[C@@H]3[C@H]12,0.403,-0.339,-0.523,2.04 (inactive),0.545,0.34,0.515,0.887,1.07,0.72
C=C[C@@H](COC(C)=O)N(Cc1ccc([N+](=O)[O-])cc1)S(=O)(=O)c1ccc(Br)cc1,0.566,0.965,0.992,-0.807 (inactive),0.599,0.283,0.292,0.352,-0.0075,0.663
CC(C)C[C@@H]1NC(=O)[C@H]2C[C@@H](C(=O)NCCCCCNC(=O)CS)[C@@H](c3cccc(OCCO)c3)N2C1=O,1.52,-0.0356,-0.003,0.684 (inactive),1.03,1.32,1.08,1.36,1.44,1.25
C=CC[C@]1(C(=O)N2CCOCC2)N=C(c2ccc(OCCCO)cc2)O[C@H]1c1ccccc1,1.44,0.573,1.01,-0.0214 (inactive),0.182,1.28,-0.201,-0.524,0.142,0.862
COCCOC(=O)N1C(=O)[C@@]2(c3cc(C#CCNC(N)=O)ccc31)[C@H](c1ccccc1OCCO)N1[C@H](c3ccccc3)[C@H](c3ccccc3)OC(=O)[C@H]1[C@@H]2C(N)=O,0.806,0.117,0.106,-0.265 (inactive),0.848,0.786,0.528,1.26,0.439,0.719
COCC1=C2[C@@H](CCc3ccccc3)OB(O)C[C@@H]2[C@@H]2C(=O)N(Cc3ccccc3)C(=O)[C@@H]2C1,0.174,-0.143,-0.188,0.161 (inactive),0.628,0.197,0.388,0.191,0.249,0.728
CN1C=C(C(=O)OCCS(C)(=O)=O)C(C(=O)OCCS(C)(=O)=O)=CC(CCCO)=CC1C1CC1 (stereo not given),-0.274,-0.209,-0.0925,0.788 (inactive),0.428,-0.256,-0.14,0.0695,-0.596,-0.0932
CN(C)CCCCNC(=O)[C@H]1C[C@H]2C(=O)N[C@@H](Cc3ccccc3)C(=O)N2[C@H]1c1ccc(O)cc1,0.725,-0.0299,-0.0646,-1.03 (inactive),1.4,1.2,0.425,1.39,1.5,-0.44
